Assay outcomes from PubChem.
An excerpt weighted towards active compounds, which were near 8% of everything screened.
SW480 rereplic: inducers of DNA re-replication in SW480 colon cancer cells. SW480 DNA re-replication, Hoechst DNA content imaging, 48 h. Potency, µM (doses to about 46.1 µM), without a hit: top-dose re-replication activation, usual class: activators. 340,000 compounds, 1.8% hits. AID 624297; also: % of control where 0% means no effect; nearly all actives have a fitted effect of over 55% in size
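Per well, 250 cells were exposed to pinned compound for 48 hr. Nuclear DNA was visualised with Hoechst (40 min, 37 C) and total object intensity recorded by fluorescence scanning.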
HT1080-NT tox: kills 2HG-producing HT-1080-NT fibrosarcoma cells | HT-1080-NT fibrosarcoma viability, CellTiter-Glo ATP luminescence, 48 h | Potency, µM (doses to about 46.1 µM), without a hit: top-dose activity, negative = less viability, actives largely listed as cytotoxic | 360,000 compounds, 1.6% hits | AID 686970;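 also: NT is the 2HG producing partner of a matched IDH1 knockdown line; 0% = DMSO-treated cells and -100% = media-only wells without cells; nearly all actives have a fitted effect of over 55% in size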
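Read-out is CellTiter-Glo luminescence after 10 minutes at room temperature, following 48 hours' compound treatment of HT-1080-NT cells (750 cells/well, RPMI, 5% FBS, 37 degrees C).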
HT1080 IDH1KD tx: kills HT-1080 cells with IDH1 knockdown. HT-1080 IDH1 knockdown viability, ATP luminescence, 48 h. Potency, µM (top dose mostly 46.1 µM), without a hit: at the highest dose activity, negative = toxicity, usual class: cytotoxic. 360,000 compounds, 2% hits;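 also: 0% = DMSO wells and -100% = cell-free medium wells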
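HT-1080-IDH1KD cells (IDH1 knocked down), 750/well in RPMI with 5% FBS, treated with compound 48 h at 37 degrees C. Viability by CellTiter-Glo luminescence, normalised to DMSO and no-cell wells; concentration-response curves classed.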
MCF10A rerep: DNA re-replication induction in MCF 10a cells; MCF 10A DNA re-replication, Hoechst nuclear intensity, 48 h; Potency, µM (titrated, usually from 46.1 µM), for the others: top-dose activity, positive = re-replication, most hits filed as activators; 350,000 compounds, 2.9% hits; also: % of control where 0% means no effect; nearly all actives have a fitted effect of over 50% in size
KB-V1 cytotox: KB-V1 MDR subline cytotoxicity | 400,000 compounds, 3.4% hits | KB-V1 MDR cells viability, CellTiter-Glo, 72 h | Potency, µM (top dose mostly 46.1 µM), actives largely listed as cytotoxic | AID 1347076; also: % is scaled to controls: 0 for no effect and ±100 for the full control effect; nearly all actives have a fitted effect of over 60% in size
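KB-V1 MDR subline cells in DMEM (phenol-red free, 10% FBS) exposed to compounds in qHTS concentration series for 72 h at 37 degrees C. Viability read by CellTiter-Glo luminescence; concentration-effect curves fitted after normalization and correction.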
KB-3-1 cytotox: KB-3-1 parental cell cytotoxicity; KB-3-1 viability, CellTiter-Glo ATP luminescence, 72 h; Potency, µM (top dose mostly 46.1 µM), hits mostly cytotoxic; 400,000 compounds, 1.4% hits; AID 1347075; also: % is scaled to controls: 0 for no effect and ±100 for the full control effect; nearly all actives have a fitted effect of over 60% in size
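Using CellTiter-Glo luminescence, growth of non-resistant KB-3-1 adenocarcinoma cells is assessed 72 h after pin-tool compound addition at 37 °C. Normalized responses across the concentration series yield fitted curves.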
An asterisk follows results filed as active; i = inactive; ? = inconclusive; . = not tested or not shown; ! = not active in a repeat; [ ] = another dose, or the depositor's remark. Calls follow the shape of the dose curve; as a rule, active = well fitted curve in the direction sought with a large enough effect; inconclusive = small, poorly fitted or top-dose-only effect, or another doubt; inactive = no such curve, though single readings can be large; an effect the other way counts as inactive or inconclusive. Potency is read from the fitted curve at half-maximal effect.

SMILES	SW480 rereplic	HT1080-NT tox	HT1080 IDH1KD tx	MCF10A rerep	KB-V1 cytotox	KB-3-1 cytotox
COc1ccc(C(=O)N(C)Cc2cnn(Cc3ccccc3)c2)cc1S(=O)(=O)N1CCOCC1	4.1µM*	5.8µM*	5.8µM*	3.7µM*	i	5.8µM*
COc1ccc(S(=O)(=O)Nc2ccccc2OC)cc1NC(=O)CC1CC2CCC1C2 (stereo not given)	5%	-12%	-9%	?	21µM*	i
Cc1cccc(N2CCN(C(=O)NCc3ccc(Cl)cc3)CC2)c1	?	?	?	?	8.2µM*	23µM*
CC(=O)N(C)C1=C(N2CCOCC2)C(=O)c2ccccc2C1=O	?	1.6µM*	0.89µM*	0.73µM*	12µM*	1.2µM*
O=C(c1ccc(F)cc1)N1CCC(C(=O)N2CCN(S(=O)(=O)c3cccc(F)c3)CC2)CC1	?	2%	-1%	3%	i	i
COc1ccc(Cl)cc1NC(=O)CN(C)C1CCCCC1	8%	-12%	-8%	0%	?	i
Cc1cc(=O)n(CC(=O)Nc2ccc([N+](=O)[O-])cc2)c(-n2nc(C)cc2C)n1	.	.	.	.	?	i
CCCCCOc1ccc(/C=C/C(=O)Nc2sc(C)c(C)c2C(=O)OCC)cc1OC	.	.	.	.	i	i
C#CCOCCOCCOCCNc1nc(N2CCN(C(=O)CCCCCCCCCCNC(=O)[C@H]([C@@H](C)CC)n3cc(CCCCN=C(N)N)nn3)CC2)nc(N2CCN(C(=O)CCCCCCCCCCNC(=O)[C@@H]([C@H](C)O)n3cc(C)nn3)CC2)n1	3%	?	26µM*	-5%	?	?
CC(=O)c1cccc2c1OC(C)C(=O)N2Cc1ccc(Cl)cc1 (stereo not given)	.	2%	3%	.	i	i
COc1ccc2c(c1)sc(=NC(=O)CS(=O)(=O)c1ccc(F)cc1)n2C	?	-1%	1%	29%	i	i
Cc1nn2c(=O)cc(COC(=O)C(c3ccccc3)c3ccccc3)nc2s1	.	.	.	.	i	i
CCn1cc(C(=O)NCCCO)c(=O)c2cc(F)c(N3CCN(C)CC3)cc21	8%	11%	6%	4%	i	i
Cc1ccccc1CSc1nnc(-c2cccs2)n1Cc1ccco1	-1%	0%	0%	?	5.8µM*	i
CN(C)c1ccc(/C=C2\C=Nc3ccccc32)cc1	.	.	.	.	i	i
Cc1nc(NC(=O)CSc2nnc(C3CC3)n2C)sc1C	0%	14%	23%	2%	i	i
COc1ccc(OC)c(NC(=O)C(=O)NNC(=O)c2cccs2)c1	-6%	-1%	9%	1%	i	i
CCOc1ccc(C(C#N)N2CCOCC2)cc1OC (stereo not given)	-5%	4%	3%	4%	i	i
Cc1cccc(C2=NN(c3ccc(Br)cc3)[C@@H](C(=O)N3CCOC3=O)[C@@H]2C)c1	?	?	?	5.2µM*	i	i
O=C(Cc1ccccc1)Nc1ccc(NC(=O)c2cccs2)c(Cl)c1	4%	13%	13%	-2%	21µM*	i
CCc1ccccc1NC(=O)c1ccc2c(O)c(S(=O)(=O)c3ccccc3)c(=O)[nH]c2c1	.	.	.	.	i	i
Cc1ccc(Cc2cnc(NC(=O)c3ccco3)s2)cc1	18%	-15%	-5%	15%	18µM*	i
O=C(Nc1ccccc1)c1cccc(NC(=O)c2ccco2)c1	-14%	-10%	2%	-5%	?	i
CCn1nc(NC(=O)C(C)C)c2cc3cccc(C)c3nc21	8.2µM*	0%	-4%	?	i	i
Cn1c(=O)c2sccc2n2c(CCC(=O)N3CCN(c4cccc(Cl)c4)CC3)nnc12	.	.	.	.	i	i
SMILES	SW480 rereplic	HT1080-NT tox	HT1080 IDH1KD tx	MCF10A rerep	KB-V1 cytotox	KB-3-1 cytotox
Cc1ccc(NC(=O)Cn2c(O)c(N=NC(N)=O)c3ccccc32)cc1	?	-14%	-23%	?	i	?
NC(=O)c1ccc(N2CCNC(=O)C2)c([N+](=O)[O-])c1	-4%	1%	-13%	-4%	i	i
O=C(NC1CCCCC1)/C(=C/c1ccc(Cl)cc1)NC(=O)c1ccccc1	.	.	.	.	i	i
COc1ccc(Cc2nc3ccc(C(=O)NCCc4ccc(Cl)cc4)cc3o2)cc1	.	.	.	.	i	i
CCCCOc1cccc(C(=O)NC(=S)Nc2cccnc2)c1	-6%	-3%	1%	3%	18µM*	i
CC(SC(=S)N1CCOCC1)C(=O)O (stereo not given)	3%[9.22 µM]	-17%	-5%	6%	?	i
CC1CCCN(S(=O)(=O)c2ccc(NC(=O)Cn3nnc(-c4ccccc4F)n3)cc2)C1 (stereo not given)	?	?	?	?	i	i
CNc1nc(N/N=C/c2cc3c(cc2[N+](=O)[O-])OCO3)nc(Nc2ccccc2)n1	-66%	?	?	?	16µM*	i
O=C(/C=C\c1cn(-c2ccccc2)nc1-c1ccccc1)Nc1nccs1	?	15µM*	21µM*	?	?	?
CSc1ccc(S(=O)(=O)Nc2ccc3c4c(cccc24)CC3)cc1	?	?	?	?	15µM*	18µM*
CS(=O)(=O)c1ccc(Cl)c(NC(=O)CNC(=O)c2ccc3c(c2)OCO3)c1	5%	7%	5%	-5%	i	i
COc1cccc(NC(=O)CCc2nc(-c3cccs3)no2)c1	-21%	7.3µM*	?	-1%	i	i
Cc1ccc(C)c(NC(=O)CCN2CCC(C)CC2)c1	-3%	0%	15%	-3%	?	i
O=C(NCc1ccccc1Cl)c1ccccc1Oc1ccccc1	3%	8%	9%	?	13µM*	i
N#C/C(=C\c1ccc(OCc2ccccc2)cc1)C(N)=O	-29%	-6%	0%	?	i	i
Cc1cccc(N2CCN(S(=O)(=O)c3ccc(Cl)nc3)CC2C)c1 (stereo not given)	3%	-14%	-3%	11%	i	i
COc1ccccc1OCC(=O)NC1CCCCCC1	-2%	17%	4%	1%	?	i
Cc1ccsc1CNc1ncnc2ccc(-c3c(C)noc3C)cc12	-1%	.	.	5.8µM*	?	?
O=C(OCCN1C(=O)c2cccc3c(N4CCOCC4)ccc(c23)C1=O)c1ccc(Cl)cc1	?	?	2.3µM*	2%	i	i
